# Results taken from PubChem BioAssay (NCI).
# About 79,000 compounds went through this panel and 15% of them were active in at least one assay; those are over-represented in the sample as a whole. Values without a mark were called inactive. Calls of active or inactive are those of the source. Cut-off read from the data, not from the text of the source: active = growth inhibition above about 70%; inactive = the rest.
# Experiments:
# [1] = NCI Yeast Anticancer Drug Screen. Data for the mec2-1 strain (AID 157); conditions: S. cerevisiae mec2-1 strain, at 50.0 µM, stronger effect = higher value
# How it was run: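 Using mec2-1 yeast: add compound, measure growth, express inhibition versus vehicle-treated cultures.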
# [2] = NCI Yeast Anticancer Drug Screen. Data for the sgs1 mgt1 strain (AID 161);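 note: 0% = growth of cultures given vehicle only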; conditions: S. cerevisiae sgs1 mgt1 strain, at 50.0 µM, stronger effect = higher value
# How it was run: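 Percent growth inhibition was derived by comparing compound-exposed mutant yeast with vehicle-exposed cultures. The strain carries alterations in DNA damage repair.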
# [3] = NCI Yeast Anticancer Drug Screen. Data for the cln2 rad14 strain (AID 165);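 note: 0% = growth equal to vehicle treated cultures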; conditions: S. cerevisiae cln2 rad14 strain, at 50.0 µM, stronger effect = higher value
# How it was run: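 Yeast strain cln2 rad14, bearing defects in cell cycle control and DNA repair, serves as the test system; values reflect growth inhibition compared with vehicle.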
# [4] = NCI Yeast Anticancer Drug Screen. Data for the bub3 strain (AID 167); conditions: S. cerevisiae bub3 mutant strain, at 50.0 µM, stronger effect = higher value
# How it was run: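 Inhibition values come from growth of compound-treated mutant yeast normalised to vehicle-treated controls.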
# [5] = NCI Yeast Anticancer Drug Screen. Data for the mlh1 rad18 strain (AID 175); conditions: S. cerevisiae mlh1 rad18 strain growth inhibition; at 50.0 µM; stronger effect = higher value
# How it was run: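 Steps: expose repair-defective yeast to compound; measure growth; express inhibition against vehicle-treated controls.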
Structure (SMILES),growth inhibition [1],growth inhibition [2],growth inhibition [3],growth inhibition [4],growth inhibition [5]
Cc1ncc([N+](=O)[O-])n1CCN(C)CCCCn1ccnc1[N+](=O)[O-],-1.2%,-5%,-3.75%,7.7%,-57.9%
CCCNc1ncnc2[nH]ncc12,-25.9%,-39.9%,-23%,-42.2%,-32%
Cc1ccn2nnnc2c1,-11.2%,-1.2%,1%,3.45%,-17.6%
CCc1cc(C)cc(CC)c1N,-14.2%,-8.55%,-24.6%,20.9%,3.8%
CCOP(=O)(OCC)OC1CC(n2cnc3c(N(CC)CC)ncnc32)OC1CO[Si](C)(C)C(C)(C)C (stereo not given),8.65%,54%,38.8%,47.9%,-16.1%
CCOC(=O)CC/C(=C\NC(=O)c1ccccc1)NC(=O)c1ccccc1,-26.4%,-21.6%,16.2%,-9.55%,1.9%
N#CC(C#N)=C1CCNCC1,-5.5%,-6.3%,-8.35%,3.65%,0.9%
CC(C)CCCC(C)[C@H]1CCC2[C@@H]3CCC4Cc5nc6c(nc5C[C@]4(C)C3CC[C@@]21C)CC1CC[C@@H]2C(C[C@@H](O)[C@@]3(C)C2C[C@@H]2OC4(CCC(C)CO4)C(C)[C@@H]23)[C@@]1(C)C6 (stereo not given in full),1.65%,-21.8%,-15%,-10.9%,-8.65%
COc1cc(N=Nc2ccc(N)nc2N)c(OC)cc1N=Nc1ccc([N+](=O)[O-])cc1,23%,1.8%,21.6%,9.4%,27.1%
O=C(O)CCSC1=CC(=O)C(SCCC(=O)O)=CC1=O,-13.2%,-1.4%,-75.7%,4.9%,-15.2%
COc1cccc2c1ccc1nonc12,-4.1%,-2.25%,-50%,-19.1%,2.2%
N#Cc1ccc(-c2nc3ccc(Cl)cc3[nH]2)cc1,-31%,-13.7%,6.7%,-30.9%,-21.9%
c1ccc2c(c1)Oc1ccccc1S2,-2.9%,-0.15%,3.85%,7.35%,-0.3%
CN1CCc2c1nc(-c1ccc([N+](=O)[O-])cc1)c1c2N(C)CC1,0.7%,2.8%,6.85%,10.8%,9.95%
N#Cc1c(-c2ccccc2)cc(-c2ccc(Cl)cc2)[nH]c1=S,8.2%,-19.1%,20.5%,42.2%,4.65%
COc1cc(C(C)(C)C)c2oc3c(c2c1)C(=O)C(C(C)(C)C)=CC3(OC)OC,-6.75%,-17%,6.4%,2.25%,-1.65%
NC(N)=NS(=O)(=O)c1ccc(N=Cc2c3ccccc3nc3ccccc23)cc1,99.3% (active),99.2% (active),98.8% (active),96% (active),98.8% (active)
O=C1NC(Cc2cccc(I)c2)C(=O)N1c1ccccc1 (stereo not given),3.1%,31.9%,28.8%,16.4%,29.4%
c1cnc(NC(Nc2cnccn2)C2CCCCC2)cn1,-1.55%,-6.6%,-20.9%,4.25%,1.35%
Cc1cc(N(CCC#N)CCC#N)ccc1N=Nc1cccc(C(=O)O)c1,-33.8%,-10%,-16.4%,-33.8%,-27.1%
